Source: PubChem BioAssay (several laboratories)
Mot1-301 SUMO = blocks SUMOylation pathway, rescuing yeast Mot1-301 growth; 320,000 tested, 1% active; growth rescue, % at 18.8 µM; S. cerevisiae Mot1-301 growth rescue, ATP luminescence, 38.5C; percent above DMSO median, 100 means doubled; AID 2716;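 active = every valid replicate shows activation above 250% relative to neutral control wells; inactive = the rest, any valid replicate at or below 250%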;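 also: OY570 slx delta 5 strain wells were the positive control but not used for scaling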
NALP3 yeast inh = blocks the NALP3 inflammasome reconstituted in yeast. 330,000 tested, 0.39% active. Yeast reconstituted NLRP3/ASC/caspase-1, beta-gal luminescence, 24 h. AID 2825. inhibition, % at 10 µM;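 active = inhibition of 50% or more; inactive = inhibition below 50%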;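 also: plate controls were induced DMSO wells for no effect and uninduced yeast grown without galactose for full effect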
NALP1 inh = NALP1 inhibition; AID 2071; inhibition, % at 10 µM; S. cerevisiae NALP1/ASC/caspase-1 growth, X-gal OD620, 72 h; 280,000 tested, 0.61% active; in the data active = inhibition mostly above about 24%, no sharp cut-off; inactive = mostly below about 32%
A1 inh = inhibitors of the anti-apoptotic protein A1, read as caspase activation | MEF A1-2A-BIM cells, Caspase-Glo 3/7 luminescence, 3 h; percent of clofoctol response, vehicle zero | caspase activation, % (test concentration not listed) | 330,000 tested, 0.066% active | AID 2462;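 active = over half of replicate activation scores above 10%, or exactly half above 10 with the replicate mean above 10; inconclusive = replicate mean below 10 yet half the replicates above 10; inactive = over half of replicates below 10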
CHT PAM = allosteric activators of human choline transporter CHT; B-score at 10 µM; 310,000 tested, 0.49% active; Q9GZV3; CHT-expressing cells, membrane potential dye, choline EC20; stronger effect = higher value; LV-AA mutant CHT in HEK293 cells; AID 488977;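 active = initial fluorescence not abnormally high and integrated response B-score, plate-corrected, over 3 SD above library mean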
Target sequence (Q9GZV3 whole entry, looked up): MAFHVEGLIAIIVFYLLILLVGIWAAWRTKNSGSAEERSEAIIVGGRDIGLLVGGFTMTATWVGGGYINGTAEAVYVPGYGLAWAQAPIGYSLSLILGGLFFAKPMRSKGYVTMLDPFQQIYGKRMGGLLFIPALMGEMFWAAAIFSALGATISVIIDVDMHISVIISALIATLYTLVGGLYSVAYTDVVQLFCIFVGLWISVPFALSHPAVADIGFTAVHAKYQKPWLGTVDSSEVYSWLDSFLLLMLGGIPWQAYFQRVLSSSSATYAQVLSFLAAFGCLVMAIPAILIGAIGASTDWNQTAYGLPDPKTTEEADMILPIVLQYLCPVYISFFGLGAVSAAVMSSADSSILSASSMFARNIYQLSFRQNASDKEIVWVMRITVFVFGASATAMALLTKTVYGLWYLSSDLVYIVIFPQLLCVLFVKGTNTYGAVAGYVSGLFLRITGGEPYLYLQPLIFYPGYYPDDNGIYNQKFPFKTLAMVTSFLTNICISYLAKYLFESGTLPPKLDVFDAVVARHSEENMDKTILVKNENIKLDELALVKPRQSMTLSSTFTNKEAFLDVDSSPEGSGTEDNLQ
CHT inh = human CHT choline transport inhibition | Q9GZV3 | CHT-expressing cells, membrane potential dye, choline response; stronger effect = lower value | B-score at 10 µM | 310,000 tested, 0.86% active;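 active = B-score over 3 SD under the library average, and starting fluorescence ratio not unusually high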;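 also: choline stimulus applied at its EC90 after an EC20 pre-addition; B-score computed on integrated fluorescence ratio after choline addition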
Mot1 SUMO dose = SUMO pathway inhibitors in yeast Mot1-301 growth; shares compounds with Mot1-301 SUMO; S. cerevisiae Mot1-301 galactose growth, ATP luminescence, 24 h; -100 = growth of slx-deleted rescue strain; growth activity, percent, % at 42 µM; 2,300 tested, under 10 active; AID 493004;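 active = Signal drops as the depositor expects, and the fitted half-maximal dose is no more than ten times the top valid tested dose; inconclusive = Poor fit, or a flat curve whose signal drops by 30% to 70%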;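 also: more negative values mean stronger growth rescue toward the control strain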
Starred values were filed as active, the others as inactive; i = inactive; ? = inconclusive; . = no result shown; + = active, no number. Sampled rows, rich in hits. Any-hit rate of the full collection: about 3%.

SMILES | Mot1-301 SUMO | NALP3 yeast inh | NALP1 inh | A1 inh | CHT PAM | CHT inh | Mot1 SUMO dose
CN1CCN(CC(=O)Nc2cccc(S(=O)(=O)N(C)c3ccccc3)c2)CC1 | 0 | 23 | . | 0 | . | . | .
CC(C)(C)c1ccc(C2C(C(=O)c3ccco3)=C(O)C(=O)N2CC2CCCO2)cc1 (centres undefined) | 8 | -4 | 8 | 0 | i | i | .
O=C(c1ccco1)N1CCC(c2nc(-c3ccc(F)cc3)no2)CC1 | 395 | -32 | -8 | 1 | i | i | .
Cc1nc(N/N=C\c2ccc3c(c2)OCO3)sc1C | 497* | 24 | 14 | 0 | i | i | 0
O=C(O)c1ccc(CNC(=O)c2ccccc2NC(=O)c2ccc([N+](=O)[O-])cc2)cc1 | 713* | 5 | 5 | -1 | i | i | 0
COc1ccccc1NC(=O)COC(=O)CC(C)(C)CC1=NS(=O)(=O)c2ccccc2N1 | 396* | 6 | 16 | 1 | i | i | 0
CN(Cc1c(C(=O)N2CCCCCCC2)nc2ccc(Cl)cn12)C1CCOC1 (centres undefined) | 14 | 6 | 10 | 2 | i | i | .
CN1C(=O)CSc2ccc(NC(=O)NCc3ccccc3)cc21 | 6 | 10 | -1 | 0 | i | i | .
COc1cccc(NC(=O)CN(C)C(=O)CSc2ncnc3sc(C)c(C)c23)c1 | 15 | 22 | . | 0 | i | i | .
Cc1cc2c3c(c1)C1(SCC(=O)N1c1ccc(F)cc1)C(=O)N3C(C)(C)CC2C (centres undefined) | 423* | 8 | 0 | 0 | i | i | -1
Cn1c(SCC(=O)NC2CCCc3ccccc32)nnc1C1CC1 (centres undefined) | . | -1 | . | . | . | . | .
O=C(c1ccc(-c2ccccc2)cc1)C1CCCN(Cc2ccncc2)C1 (centres undefined) | 365* | 48 | 21 | 0 | i | i | 0
CCOc1c(Cl)cc(CNCC(O)c2ccccc2)cc1OC (centres undefined) | 614* | 8 | 3 | -1 | i | i | 0
CCOC(=O)c1c(-c2cccc([N+](=O)[O-])c2)csc1N | 18 | 17 | 29 | 0 | i | i | .
CCOC(=O)N1CCN(C(=O)c2ccc3ccccc3c2)CC1 | 379* | -12 | 5 | 1 | i | i | 0
O=C(O)c1c(C(=O)O)c(-c2ccc(F)cc2)n2c1CCC2 | 499* | 12 | 16 | 1 | i | i | 0
O=C(NCCc1ccccc1)c1ccc([N+](=O)[O-])cc1 | -4 | 24 | 6 | -5 | i | i | .
O=C(CCCn1cnc([N+](=O)[O-])n1)Nc1cccc2ccccc12 | 408* | 2 | -18 | 0 | i | i | -1
Cc1ccc2cccc(NS(=O)(=O)c3ccccc3)c2n1 | -4 | 9 | 12 | 0 | i | i | .
CC[C@@]1(C(=O)OC)N[C@H](CN(C)S(=O)(=O)c2ccc(-c3ccccc3)cc2)[C@@H]2C(=O)N(Cc3ccccc3)C(=O)[C@@H]21 | . | 4 | . | . | . | . | .
CCCCCOC(=O)C1=C(C)N(C)C(=O)NC1c1cc(Br)c(O)c(OC)c1 (centres undefined) | 879* | 17 | -6 | 0 | i | i | 0
CC(C(=O)N1CCc2ccccc2C1)N1C(=O)c2ccccc2C1=O (centres undefined) | -8 | 11 | 7 | 1 | i | i | .
N#CC(CC(=O)c1ccc(F)cc1)c1ccc2c(c1)OCO2 (centres undefined) | 420* | 12 | 14 | 0 | i | i | 0
O=C(OCCCCOC(=O)c1ccccc1)c1ccccc1 | 529* | 22 | . | -1 | i | i | 0
O=C(COc1ccc([N+](=O)[O-])cc1Cl)N1CCc2ccccc21 | 3 | -5 | . | -5 | . | . | .
SMILES | Mot1-301 SUMO | NALP3 yeast inh | NALP1 inh | A1 inh | CHT PAM | CHT inh | Mot1 SUMO dose
Cc1c(C2(O)CCCCC2)[nH]c2ccc(C#N)cc12 | 370* | 35 | . | 0 | . | . | 0
CNc1nc(-c2c[nH]c3ccccc23)cs1 | -2 | 9 | 22 | -1 | i | i | .
CCCN(CC(=O)Nc1ccccc1C)C(=O)Cc1coc2cc(C)ccc12 | 5 | 12 | 15 | 0 | i | i | .
CC(CSc1nc2ccccc2s1)Cn1c(N2CCCC2)nc2c1c(=O)[nH]c(=O)n2C (centres undefined) | 2 | 16 | 36 | 0 | i | i | .
Cc1nn(Cc2ccc(C(=O)Nc3ccccc3C(F)(F)F)o2)c(C)c1Br | 440* | -5 | -3 | 0 | i | i | 0
COCCNC(=O)C(=O)N/N=C(\C)CC(=O)Nc1cccc(C(F)(F)F)c1 | 445* | 10 | 29 | 0 | i | i | 0
O=c1c2ccccc2ncn1Cc1ccc(Cl)cc1 | 987* | 39 | -7 | ? | i | i | 0
O=C(CN1C(=O)S/C(=C\c2ccccc2Cl)C1=O)NCCCn1ccnc1 | -10 | 2 | -1 | 1 | i | i | .
Cc1cc(Nc2nc3c(c(=O)n(C)c(=O)n3C)n2C)n(-c2ccc(Cl)cc2)n1 | + | 11 | 16 | -1 | i | i | 0
CCn1cc(C(=O)NCCCN2CC(C)CC(C)C2)c(=O)c2cc(S(=O)(=O)N(C)C)ccc21 (centres undefined) | -8 | -1 | -29 | 0 | i | i | .
CCOc1ccc(S(=O)(=O)N2CCC(C(=O)N3CCN(c4ccccc4)CC3)CC2)cc1 | 487* | 20 | 18 | 0 | i | i | 0
O=C1c2cccc3c(N4CCCCC4)ccc(c23)C(=O)N1CCO | 424* | -4 | 5 | 0 | i | i | 1
O=C(c1ccc(OC2CCN(CCc3ccccc3)CC2)cc1)N1CCCC1 | 608* | 21 | 16 | -1 | i | i | 0
O=C(CCCC(=O)N/N=C/c1ccccc1C(=O)O)N/N=C/c1ccccc1C(=O)O | 419* | 21 | -15 | 1 | i | i | 1
O=C(CCN=C1NS(=O)(=O)c2ccccc21)OCc1nnc(-c2ccccc2)o1 | -11 | 10 | . | -1 | i | i | .
Cn1ncc([N+](=O)[O-])c1C(=O)Nc1nc2ccccc2n1CCN1CCCCC1 | -5 | 8 | -6 | 1 | i | i | .
CCCn1nc(C(=O)Nc2cccc(S(=O)(=O)N(C)c3ccccc3)c2)c2ccccc2c1=O | -9 | 2 | . | 0 | . | . | .
COC(=O)Oc1ccc(/C=N/NS(=O)(=O)c2ccccc2)cc1OC | 627* | -3 | 6 | -1 | i | i | 0
